Article PMC7862700, “An all-to-all approach to the identification of sequence-specific readers for epigenetic DNA modifications on cytosine”

Legend:
Assay in all cases: DAPPL (digital affinity profiling via proximity ligation, sequencing); 10 mM Tris-HCl pH 7.5, 50 mM NaCl, 1 mM DTT, 4% glycerol, room temperature, 30 min; GST-TFs on glutathione beads, 16-mer random dsDNA library, 0.1% formaldehyde crosslink after washing; high values mean tight binding
FLI1 = target: T1, FLI1 (Homo sapiens, UniProt Q01543 1-452); details: protein: recombinant; tags: N-terminal GST; dsDNA, one strand shown
T1 sequence: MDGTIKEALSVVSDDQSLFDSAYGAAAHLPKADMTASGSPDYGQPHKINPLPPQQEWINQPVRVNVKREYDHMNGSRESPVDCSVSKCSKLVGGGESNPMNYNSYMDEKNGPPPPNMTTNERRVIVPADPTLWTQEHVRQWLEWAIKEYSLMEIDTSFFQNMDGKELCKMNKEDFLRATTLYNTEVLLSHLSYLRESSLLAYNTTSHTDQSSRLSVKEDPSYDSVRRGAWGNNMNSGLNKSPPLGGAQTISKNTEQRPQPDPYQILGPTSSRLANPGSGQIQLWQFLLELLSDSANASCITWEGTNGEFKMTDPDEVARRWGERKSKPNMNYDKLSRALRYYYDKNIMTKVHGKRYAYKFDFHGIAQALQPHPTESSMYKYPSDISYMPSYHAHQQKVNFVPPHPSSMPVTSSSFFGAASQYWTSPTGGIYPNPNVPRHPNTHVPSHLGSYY
How it was run: (§1)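 Beads coated with glutathione captured GST-fused human transcription factors that had been expressed in yeast, and the factors were then given DNA barcodes and pooled with a tag-only sample. The pools were incubated with 200 nmole of a random double-stranded 16-mer DNA library in Tris/NaCl/DTT/glycerol buffer for 30 min at room temperature, washed, crosslinked with 0.1% formaldehyde and proximity-ligated with BsaI/T4 ligase at 37 °C for 1 h. PCR amplification and Illumina NextSeq500 sequencing came last. Binding signal is each hexamer's read frequency for a factor divided by its frequency for the tag-only sample.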

ELK1 = target: T2, ELK1 (Homo sapiens, UniProt P19419 1-428); details: protein: recombinant; tags: N-terminal GST; dsDNA, one strand shown
T2 sequence: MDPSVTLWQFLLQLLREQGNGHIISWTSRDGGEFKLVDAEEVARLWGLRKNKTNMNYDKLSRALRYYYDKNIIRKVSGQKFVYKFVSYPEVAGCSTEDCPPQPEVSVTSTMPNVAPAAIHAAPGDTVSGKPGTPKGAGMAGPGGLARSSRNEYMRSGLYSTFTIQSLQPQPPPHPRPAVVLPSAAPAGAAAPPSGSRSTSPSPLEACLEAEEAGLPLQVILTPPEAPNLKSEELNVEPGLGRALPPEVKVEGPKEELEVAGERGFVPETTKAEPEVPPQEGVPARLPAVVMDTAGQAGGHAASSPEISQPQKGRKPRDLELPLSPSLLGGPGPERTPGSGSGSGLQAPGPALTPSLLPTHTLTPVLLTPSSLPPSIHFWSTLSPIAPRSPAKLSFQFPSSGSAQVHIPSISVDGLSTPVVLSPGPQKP
How it was run: as §1

GABPA = target: T3, GABPA (Homo sapiens, UniProt Q06546 1-454); details: protein: recombinant; tags: N-terminal GST; dsDNA, one strand shown
T3 sequence: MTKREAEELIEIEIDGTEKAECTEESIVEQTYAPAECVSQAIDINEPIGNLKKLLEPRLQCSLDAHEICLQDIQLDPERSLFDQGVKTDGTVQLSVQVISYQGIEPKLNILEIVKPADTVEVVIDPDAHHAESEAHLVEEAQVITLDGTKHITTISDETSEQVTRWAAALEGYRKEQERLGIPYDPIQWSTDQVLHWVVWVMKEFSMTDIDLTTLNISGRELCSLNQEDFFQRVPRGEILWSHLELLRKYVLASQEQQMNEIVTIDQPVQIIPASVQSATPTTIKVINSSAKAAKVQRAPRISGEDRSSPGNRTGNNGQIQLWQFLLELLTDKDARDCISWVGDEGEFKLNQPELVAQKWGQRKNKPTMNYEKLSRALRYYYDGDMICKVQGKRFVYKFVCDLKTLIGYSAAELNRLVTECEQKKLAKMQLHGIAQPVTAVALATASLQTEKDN
How it was run: as §1

ERG = target: T4, ERG (Homo sapiens, UniProt P11308 1-479); details: protein: recombinant; tags: N-terminal GST; dsDNA, one strand shown
T4 sequence: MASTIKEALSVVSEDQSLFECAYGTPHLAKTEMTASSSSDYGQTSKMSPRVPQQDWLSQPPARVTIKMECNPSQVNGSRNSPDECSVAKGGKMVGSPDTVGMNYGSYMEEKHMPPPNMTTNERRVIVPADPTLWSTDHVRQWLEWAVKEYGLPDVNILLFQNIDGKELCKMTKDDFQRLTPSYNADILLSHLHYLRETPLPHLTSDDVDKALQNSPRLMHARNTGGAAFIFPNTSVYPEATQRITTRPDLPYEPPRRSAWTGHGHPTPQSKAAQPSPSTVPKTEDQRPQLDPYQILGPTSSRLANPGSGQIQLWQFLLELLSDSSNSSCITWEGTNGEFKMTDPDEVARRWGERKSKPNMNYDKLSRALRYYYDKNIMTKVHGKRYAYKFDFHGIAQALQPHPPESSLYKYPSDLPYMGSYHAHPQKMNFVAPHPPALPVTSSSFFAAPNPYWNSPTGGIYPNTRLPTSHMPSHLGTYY
How it was run: as §1

ELF1 = ELF1 (Homo sapiens, UniProt P32519 1-619); details: protein: recombinant; tags: N-terminal GST; dsDNA, one strand shown
How it was run: as §1

EHF = target: T5, EHF (Homo sapiens, UniProt Q9NZC4 1-300); details: protein: recombinant; tags: N-terminal GST; dsDNA, one strand shown
T5 sequence: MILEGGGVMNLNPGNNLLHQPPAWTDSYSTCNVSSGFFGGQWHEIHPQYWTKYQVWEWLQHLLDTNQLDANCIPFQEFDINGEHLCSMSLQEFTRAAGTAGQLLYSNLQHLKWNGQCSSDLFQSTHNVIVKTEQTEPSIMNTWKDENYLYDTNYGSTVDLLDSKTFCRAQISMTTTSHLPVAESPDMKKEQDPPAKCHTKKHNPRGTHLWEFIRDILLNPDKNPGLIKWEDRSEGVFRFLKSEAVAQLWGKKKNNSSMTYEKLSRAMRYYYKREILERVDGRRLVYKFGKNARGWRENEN
How it was run: as §1

SPI1 = SPI1 (Homo sapiens, UniProt P17947 1-270); details: protein: recombinant; tags: N-terminal GST; dsDNA, one strand shown
How it was run: as §1

SPIB = SPIB (Homo sapiens, UniProt Q01892 1-262); details: protein: recombinant; tags: N-terminal GST; dsDNA, one strand shown
How it was run: as §1

ELK3 = target: T6, ELK3 (Homo sapiens, UniProt P41970 1-407); details: protein: recombinant; tags: N-terminal GST; dsDNA, one strand shown
T6 sequence: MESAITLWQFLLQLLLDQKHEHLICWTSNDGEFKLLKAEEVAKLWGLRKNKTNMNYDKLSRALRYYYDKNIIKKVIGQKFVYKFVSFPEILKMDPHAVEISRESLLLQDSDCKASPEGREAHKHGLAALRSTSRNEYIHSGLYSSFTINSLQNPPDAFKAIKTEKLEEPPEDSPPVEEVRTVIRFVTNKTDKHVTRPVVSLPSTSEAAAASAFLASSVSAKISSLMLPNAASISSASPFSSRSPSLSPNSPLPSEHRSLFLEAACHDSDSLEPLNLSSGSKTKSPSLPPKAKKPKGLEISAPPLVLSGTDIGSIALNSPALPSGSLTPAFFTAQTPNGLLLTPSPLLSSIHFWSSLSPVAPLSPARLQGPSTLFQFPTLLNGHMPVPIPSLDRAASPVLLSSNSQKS
How it was run: as §1

FEV = target: T7, FEV (Homo sapiens, UniProt Q99581 1-238); details: protein: recombinant; tags: N-terminal GST; dsDNA, one strand shown
T7 sequence: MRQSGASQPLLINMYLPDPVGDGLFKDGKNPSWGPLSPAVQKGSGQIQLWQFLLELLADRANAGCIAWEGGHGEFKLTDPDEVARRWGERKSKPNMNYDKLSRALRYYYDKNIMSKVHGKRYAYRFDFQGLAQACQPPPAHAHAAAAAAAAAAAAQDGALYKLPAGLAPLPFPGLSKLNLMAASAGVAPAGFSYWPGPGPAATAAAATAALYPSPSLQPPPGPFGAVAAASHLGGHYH
How it was run: as §1

ETV5 = ETV5 (Homo sapiens, UniProt P41161 1-510); details: protein: recombinant; tags: N-terminal GST; dsDNA, one strand shown
How it was run: as §1

HSF1 = HSF1 (Homo sapiens, UniProt Q00613 1-529); details: protein: recombinant; tags: N-terminal GST; chain copies: 3; dsDNA, one strand shown
How it was run: as §1

SPIC = target: T8, SPIC (Homo sapiens, UniProt Q8N5J4 1-248); details: protein: recombinant; tags: N-terminal GST; dsDNA, one strand shown
T8 sequence: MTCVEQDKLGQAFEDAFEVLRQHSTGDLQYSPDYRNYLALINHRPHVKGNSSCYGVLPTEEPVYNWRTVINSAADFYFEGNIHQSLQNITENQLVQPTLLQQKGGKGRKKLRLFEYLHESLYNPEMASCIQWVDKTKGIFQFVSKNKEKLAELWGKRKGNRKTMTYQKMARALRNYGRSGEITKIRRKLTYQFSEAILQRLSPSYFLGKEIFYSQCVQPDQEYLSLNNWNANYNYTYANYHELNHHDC
How it was run: as §1

ELF4 = ELF4 (Homo sapiens, UniProt Q99607 1-663); details: protein: recombinant; tags: N-terminal GST; dsDNA, one strand shown
How it was run: as §1

ELK4 = target: T9, ELK4 (Homo sapiens, UniProt P28324-2 1-405); details: protein: recombinant; tags: N-terminal GST; dsDNA, one strand shown
T9 sequence: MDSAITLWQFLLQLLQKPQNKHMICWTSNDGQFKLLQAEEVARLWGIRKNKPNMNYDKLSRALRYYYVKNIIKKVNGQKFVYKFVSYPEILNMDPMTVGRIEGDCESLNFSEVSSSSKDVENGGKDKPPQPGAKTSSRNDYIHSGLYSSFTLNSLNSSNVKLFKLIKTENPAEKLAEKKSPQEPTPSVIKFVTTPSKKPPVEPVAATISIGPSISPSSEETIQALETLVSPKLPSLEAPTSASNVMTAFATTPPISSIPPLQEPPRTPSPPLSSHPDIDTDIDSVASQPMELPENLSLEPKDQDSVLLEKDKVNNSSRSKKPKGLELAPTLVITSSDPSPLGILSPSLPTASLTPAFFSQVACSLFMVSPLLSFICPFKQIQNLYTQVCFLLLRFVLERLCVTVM
How it was run: as §1

ETV2 = target: T10, ETV2 (Homo sapiens, UniProt O00321 1-342); details: protein: recombinant; tags: N-terminal GST; dsDNA, one strand shown
T10 sequence: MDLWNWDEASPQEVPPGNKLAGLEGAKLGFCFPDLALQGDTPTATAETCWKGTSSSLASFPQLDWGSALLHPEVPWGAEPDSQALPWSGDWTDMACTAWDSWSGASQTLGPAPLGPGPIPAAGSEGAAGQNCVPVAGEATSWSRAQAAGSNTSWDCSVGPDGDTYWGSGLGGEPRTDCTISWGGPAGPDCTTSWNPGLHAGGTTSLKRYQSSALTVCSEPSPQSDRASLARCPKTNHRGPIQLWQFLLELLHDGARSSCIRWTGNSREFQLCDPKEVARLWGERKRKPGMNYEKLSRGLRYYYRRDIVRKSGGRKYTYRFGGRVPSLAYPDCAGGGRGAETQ
How it was run: as §1

ELF3 = target: T11, ELF3 (Homo sapiens, UniProt P78545 1-371); details: protein: recombinant; tags: N-terminal GST; dsDNA, one strand shown
T11 sequence: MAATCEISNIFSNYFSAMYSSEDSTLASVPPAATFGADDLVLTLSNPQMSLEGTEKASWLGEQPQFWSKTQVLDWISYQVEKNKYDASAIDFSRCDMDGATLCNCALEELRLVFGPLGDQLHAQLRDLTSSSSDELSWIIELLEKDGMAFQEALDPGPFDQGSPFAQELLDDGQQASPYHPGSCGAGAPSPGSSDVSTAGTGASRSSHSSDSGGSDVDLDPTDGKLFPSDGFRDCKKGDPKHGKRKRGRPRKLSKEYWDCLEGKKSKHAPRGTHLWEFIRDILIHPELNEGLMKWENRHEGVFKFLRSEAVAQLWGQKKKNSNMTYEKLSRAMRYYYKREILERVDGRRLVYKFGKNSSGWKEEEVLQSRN
How it was run: as §1

CRX = CRX (Homo sapiens, UniProt O43186 1-299); details: protein: recombinant; tags: N-terminal GST; dsDNA, one strand shown
How it was run: as §1

ETV1 = ETV1 (Homo sapiens, UniProt P50549 1-477); details: protein: recombinant; tags: N-terminal GST; dsDNA, one strand shown
How it was run: as §1

Sequence of HSF1 (Q00613 whole entry): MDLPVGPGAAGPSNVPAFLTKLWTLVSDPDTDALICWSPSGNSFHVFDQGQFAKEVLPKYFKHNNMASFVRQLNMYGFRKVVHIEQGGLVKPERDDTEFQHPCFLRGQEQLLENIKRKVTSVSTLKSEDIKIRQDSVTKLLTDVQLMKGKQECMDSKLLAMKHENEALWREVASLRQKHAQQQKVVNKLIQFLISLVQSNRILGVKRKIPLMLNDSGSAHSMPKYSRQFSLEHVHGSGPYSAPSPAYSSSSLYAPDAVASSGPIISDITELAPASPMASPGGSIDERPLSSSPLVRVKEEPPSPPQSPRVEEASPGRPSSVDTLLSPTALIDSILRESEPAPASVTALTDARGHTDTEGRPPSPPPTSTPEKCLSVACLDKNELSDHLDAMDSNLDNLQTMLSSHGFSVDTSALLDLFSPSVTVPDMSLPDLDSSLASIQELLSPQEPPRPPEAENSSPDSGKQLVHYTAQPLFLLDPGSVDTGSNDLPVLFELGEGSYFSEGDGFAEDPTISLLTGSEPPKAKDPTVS
Sequence of ETV1 (P50549 whole entry): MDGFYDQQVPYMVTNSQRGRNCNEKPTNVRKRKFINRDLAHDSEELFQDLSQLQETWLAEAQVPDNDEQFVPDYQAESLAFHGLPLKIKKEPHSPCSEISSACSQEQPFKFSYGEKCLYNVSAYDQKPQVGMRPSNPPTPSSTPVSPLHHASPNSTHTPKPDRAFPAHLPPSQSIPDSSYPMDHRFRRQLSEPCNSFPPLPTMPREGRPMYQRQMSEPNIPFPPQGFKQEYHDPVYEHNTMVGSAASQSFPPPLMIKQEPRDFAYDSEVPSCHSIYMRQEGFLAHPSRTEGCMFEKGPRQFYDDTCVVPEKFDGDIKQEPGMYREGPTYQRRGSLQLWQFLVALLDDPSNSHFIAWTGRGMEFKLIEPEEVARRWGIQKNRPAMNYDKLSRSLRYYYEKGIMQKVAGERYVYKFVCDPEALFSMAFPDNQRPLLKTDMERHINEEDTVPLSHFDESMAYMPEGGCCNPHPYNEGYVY
Sequence of SPIB (Q01892 whole entry): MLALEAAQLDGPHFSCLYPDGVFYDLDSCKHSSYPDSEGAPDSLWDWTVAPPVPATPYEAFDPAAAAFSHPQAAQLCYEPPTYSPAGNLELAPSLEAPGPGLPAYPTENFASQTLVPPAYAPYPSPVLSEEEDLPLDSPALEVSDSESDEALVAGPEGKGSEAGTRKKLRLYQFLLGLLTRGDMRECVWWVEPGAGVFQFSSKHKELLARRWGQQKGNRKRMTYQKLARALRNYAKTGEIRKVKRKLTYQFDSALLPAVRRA
Sequence of ELF1 (P32519 whole entry): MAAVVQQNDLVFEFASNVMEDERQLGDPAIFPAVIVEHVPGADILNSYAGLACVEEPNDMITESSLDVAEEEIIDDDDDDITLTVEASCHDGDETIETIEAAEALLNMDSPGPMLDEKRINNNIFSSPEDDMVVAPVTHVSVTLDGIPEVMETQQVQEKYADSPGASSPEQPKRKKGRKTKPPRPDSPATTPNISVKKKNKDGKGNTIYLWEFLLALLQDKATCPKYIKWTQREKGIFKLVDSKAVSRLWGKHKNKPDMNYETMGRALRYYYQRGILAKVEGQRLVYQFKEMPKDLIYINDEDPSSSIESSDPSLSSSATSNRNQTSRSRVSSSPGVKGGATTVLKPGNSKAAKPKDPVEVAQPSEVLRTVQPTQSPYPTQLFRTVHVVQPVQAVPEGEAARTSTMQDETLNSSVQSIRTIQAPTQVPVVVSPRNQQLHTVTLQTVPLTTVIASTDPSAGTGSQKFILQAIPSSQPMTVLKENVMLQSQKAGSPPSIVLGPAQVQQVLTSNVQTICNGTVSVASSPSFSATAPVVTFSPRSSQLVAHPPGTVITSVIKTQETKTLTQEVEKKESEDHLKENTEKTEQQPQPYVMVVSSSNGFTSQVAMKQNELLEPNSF
Sequence of ELF4 (Q99607 whole entry): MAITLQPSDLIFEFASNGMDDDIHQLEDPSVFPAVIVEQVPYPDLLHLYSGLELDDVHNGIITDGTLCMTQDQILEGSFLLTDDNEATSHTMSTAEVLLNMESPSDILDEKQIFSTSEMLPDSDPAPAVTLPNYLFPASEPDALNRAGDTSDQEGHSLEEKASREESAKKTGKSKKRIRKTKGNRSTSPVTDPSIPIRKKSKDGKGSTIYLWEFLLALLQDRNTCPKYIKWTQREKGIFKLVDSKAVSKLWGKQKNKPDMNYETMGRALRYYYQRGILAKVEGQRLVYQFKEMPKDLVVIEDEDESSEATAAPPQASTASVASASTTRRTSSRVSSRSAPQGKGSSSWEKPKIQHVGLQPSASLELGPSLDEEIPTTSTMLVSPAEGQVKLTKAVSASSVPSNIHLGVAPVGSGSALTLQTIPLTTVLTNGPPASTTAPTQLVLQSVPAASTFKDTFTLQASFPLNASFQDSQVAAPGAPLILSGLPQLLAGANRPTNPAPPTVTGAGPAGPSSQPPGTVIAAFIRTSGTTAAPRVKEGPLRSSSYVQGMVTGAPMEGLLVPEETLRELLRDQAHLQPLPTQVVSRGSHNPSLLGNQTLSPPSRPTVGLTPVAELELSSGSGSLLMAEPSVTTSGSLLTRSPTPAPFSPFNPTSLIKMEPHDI
Sequence of ETV5 (P41161 whole entry): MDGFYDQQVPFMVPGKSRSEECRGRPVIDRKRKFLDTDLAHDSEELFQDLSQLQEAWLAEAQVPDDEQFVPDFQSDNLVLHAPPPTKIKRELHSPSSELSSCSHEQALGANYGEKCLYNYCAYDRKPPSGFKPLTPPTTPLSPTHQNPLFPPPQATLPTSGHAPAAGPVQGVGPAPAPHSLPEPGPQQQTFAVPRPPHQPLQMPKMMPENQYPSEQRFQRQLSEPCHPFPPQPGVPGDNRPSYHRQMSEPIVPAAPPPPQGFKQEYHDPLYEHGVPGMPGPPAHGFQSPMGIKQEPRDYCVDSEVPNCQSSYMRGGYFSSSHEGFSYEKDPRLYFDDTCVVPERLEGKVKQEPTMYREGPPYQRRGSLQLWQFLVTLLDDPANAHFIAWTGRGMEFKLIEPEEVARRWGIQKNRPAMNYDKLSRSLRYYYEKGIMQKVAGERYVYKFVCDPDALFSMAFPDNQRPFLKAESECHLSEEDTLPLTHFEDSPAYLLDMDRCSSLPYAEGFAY
Sequence of CRX (O43186 whole entry): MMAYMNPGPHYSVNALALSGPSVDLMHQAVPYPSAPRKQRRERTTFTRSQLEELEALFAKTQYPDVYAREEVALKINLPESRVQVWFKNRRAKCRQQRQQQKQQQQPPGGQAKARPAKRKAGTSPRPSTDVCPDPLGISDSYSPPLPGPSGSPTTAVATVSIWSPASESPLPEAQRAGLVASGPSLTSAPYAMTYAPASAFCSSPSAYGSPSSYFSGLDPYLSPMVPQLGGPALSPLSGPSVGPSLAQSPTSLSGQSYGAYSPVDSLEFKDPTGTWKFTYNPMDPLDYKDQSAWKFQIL

CATCTG was tested, and the binding signal (FLI1) was 1.24 fold enrichment (6-mer frequency, TF over GST control), the binding signal (ELK1) was 1.23 fold enrichment (6-mer frequency, TF over GST control) and the binding signal (GABPA) was 1.37 fold enrichment (6-mer frequency, TF over GST control). For the same sequence, the binding signal (ERG) was 1.16 fold enrichment (6-mer frequency, TF over GST control), the binding signal (ELF1) was 1.33 fold enrichment (6-mer frequency, TF over GST control) and the binding signal (EHF) was 1.31 fold enrichment (6-mer frequency, TF over GST control). The binding signal (SPI1) was 1.08 fold enrichment (6-mer frequency, TF over GST control), the binding signal (SPIB) was 1.28 fold enrichment (6-mer frequency, TF over GST control) and the binding signal (ELK3) was 1.25 fold enrichment (6-mer frequency, TF over GST control). The binding signal (FEV) was 1.33 fold enrichment (6-mer frequency, TF over GST control), the binding signal (ETV5) was 1.2 fold enrichment (6-mer frequency, TF over GST control) and the binding signal (HSF1) was 1.25 fold enrichment (6-mer frequency, TF over GST control). The binding signal (SPIC) was 1.28 fold enrichment (6-mer frequency, TF over GST control), the binding signal (ELF4) was 1.25 fold enrichment (6-mer frequency, TF over GST control) and the binding signal (ELK4) was 1.39 fold enrichment (6-mer frequency, TF over GST control). The binding signal (ETV2) was 1.16 fold enrichment (6-mer frequency, TF over GST control), the binding signal (ELF3) was 1.37 fold enrichment (6-mer frequency, TF over GST control) and the binding signal (CRX) was 1.15 fold enrichment (6-mer frequency, TF over GST control). The binding signal (ETV1) was 1.31 fold enrichment (6-mer frequency, TF over GST control).
